Values joined by “and” are separate entries in the source; they are usually repeats but may differ in a detail not shown here. Equal entries are not always repeated. Inconclusive results are not listed. Active and inactive are the calls of the source. Unless noted, calls come from the whole dose curve; as a rule, active = well fitted curve in the direction sought with a large enough effect; inconclusive = small, poorly fitted or top-dose-only effect, or another doubt; inactive = no such curve, though single readings can be large; an effect the other way counts as inactive or inconclusive.
What was measured:
[1] = biological target: Mitogen-activated protein kinase 10 (Mus musculus) (UniProt Q61831); test: JNK3 AlphaScreen Assay (AID 530; active = well fitted curve in either direction with a large enough effect, not every such curve was filed as active;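 note: kinase came from lysate of stimulated human HepG2 cells; signal reports phosphorylation of biotinylated GST-cJun 1-79 at Ser73 with 10 µM ATP; % is set by controls: 0 for no effect and ±100 for the full control effect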)
Outline: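 Biotinylated GST-cJun(1-79) served as substrate for JNK3 in HepG2 lysates stimulated with IL-1beta and TNF-alpha. ATP was 10 uM final, pH 7.6. Ser73 phosphorylation was quantified by AlphaScreen (680 nm excitation).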

[2] = Cell Viability - Mesenchymal (AID 546);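 note: cells exposed to compound for 40 hours before reading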
Outline: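 In this qHTS cytotoxicity format, glomerulus-derived human mesenchymal kidney cells received compound for 40 hr, then luciferase-based ATP quantitation. Concentration-response data were fitted with the Hill equation.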

[3] = Cellular Toxicity (caspase-3) MRC-5 (AID 659);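 note: 0% = DMSO basal and 100% = 10 µM staurosporine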
Outline: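 Apoptosis readout in MRC-5 cells: luciferase light generated after caspase 3/7 cleaves a peptide-aminoluciferin substrate, measured post 16 hr compound incubation at 37 °C.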

[4] = Cellular Toxicity (caspase-3) Hek293 (AID 664); settings: HEK293 caspase-3 activation, DMSO = 0%, 100 µM tamoxifen = 100%; at 92.2 µM (top of the series);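 note: cells exposed to compound for 16 h at 37 °C before readout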
Outline: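 Luminescent Caspase-Glo 3/7 readout (aminoluciferin release) in HEK293 cells after 16 h compound treatment, 37 °C. Normalization: DMSO = basal, 100 uM tamoxifen = 100% stimulation. Concentration-response fitted with standard Hill equation for AC50.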

[5] = MultiTox-Fluor Cytotoxicity Assay - LYMP1-002 - Dead Cells (AID 960);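 note: 0% = DMSO and 100% = tetraoctylammonium bromide; nearly all actives have a fitted effect of over 60% in size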
Outline: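 Readout: fluorescence at 485/520 from cell-impermeant bis-AAF-R110 cleaved by proteases leaking from damaged cells. LYMP1-002 lymphoblastoid line, 16 hr compound treatment at 37 C, concentration-response in qHTS format; Hill-equation AC50 values.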

[6] = Cell Viability - LYMP2-017 (AID 972); note: % is set by controls: 0 for no effect and ±100 for the full control effect; nearly all actives have a fitted effect of over 55% in size
Outline: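 Luminescent ATP read-out (CellTiter-Glo, 30 min RT) reports viable cell number. Cells: human lymphoblastoid line, 2500 per well, 5 hr preincubation, 24 hr compound exposure at 37 C. AC50 is derived from qHTS concentration-response data using the standard Hill model.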

[7] = Cell Viability - LYMP2-021 (AID 974);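 note: compound exposure lasts 24 hours at 37 °C; % is set by controls: 0 for no effect and ±100 for the full control effect; nearly all actives have a fitted effect of over 55% in size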
Outline: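 ATP luminescence (CellTiter-Glo, 30 min RT) after 24 h compound exposure at 37 C; 2500 human lymphoblastoid cells/well, 5 h settle beforehand. Cytotoxicity = concentration-dependent ATP drop, AC50 by Hill fit.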

[8] = Cell Viability - LYMP2-016 (AID 984); note: % is set by controls: 0 for no effect and ±100 for the full control effect; nearly all actives have a fitted effect of over 55% in size
Outline: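 Human lymphoblastoid LYMP2-016 cells, 2500 per well, treated with compounds for 24 h at 37 C. Viability read as intracellular ATP by CellTiter-Glo luminescence after 30 min at room temperature; AC50 from Hill fits of concentration-response.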

[9] = biological target: Vitamin D3 receptor (Homo sapiens) (UniProt P11473); test: qHTS assay for small molecule agonists of vitamin D receptor signaling (AID 588543; calls by dose curve;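 note: 0% = DMSO basal and 100% = reference agonist control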)
Outline: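 VDR-UAS-bla HEK293T cells, 2000/well, 2% charcoal-stripped FBS; compound titration 16 h at 37 C; CCF4 beta-lactamase ratio read. Normalized to 50 nM 1-alpha,25-dihydroxyvitamin D3 (100%) and DMSO; Hill fit gives EC50, efficacy.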

[10] = biological target: Tumor necrosis factor (Homo sapiens) (UniProt P01375); test: qHTS assay to identify small molecules that stimulate Tumor Necrosis Factor-alpha (TNF-alpha) secretion (AID 651757; active = well fitted curve in the direction sought with a large enough effect in the signal ratio; the % refers to the signal ratio; note: 0% is about no effect)
Outline: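 THP-1 cells, 3000/well; compound 17 hrs, 37 C; add cryptate/XL665 anti-TNF-alpha antibody pair; 3 hr RT; TR-FRET (HTRF) read of secreted TNF-alpha. Quantitative HTS format.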

[11] = biological target: Nuclear receptor ROR-gamma (Homo sapiens) (UniProt P51449); test: qHTS assay for small molecule antagonists of the retinoid-related orphan receptor gamma (ROR-gamma) signaling pathway (AID 651802);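 note: CHO cells with doxycycline-induced ROR-gamma expression; luciferase reporter luminescence driven by ROR response element; % is set by controls: 0 for no effect and ±100 for the full control effect; nearly all actives have a fitted effect of over 60% in size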
Outline: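 Luciferase read-out: ONE-Glo luminescence after 30 min at room temperature, following 16hr doxycycline induction at 37C, 5% CO2 of CHO cells with TET-inducible ROR and RORE-LUC reporter; decreased luminescence = reduced reporter activity.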

[12] = qHTS assay for small molecule agonists of the antioxidant response element (ARE) signaling pathway measured by Nrf2-dependant transcriptional activity - cell viability counter screen (AID 720653; active = well fitted curve in the direction sought with a large enough effect in the repeat runs; an effect the other way counts as inactive or inconclusive; note: % is set by controls: 0 for no effect and ±100 for the full control effect); settings: ARE-bla HepG2 viability, CellTiter-Glo ATP luminescence, 16 h; hits give low values
Outline: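 ARE-bla HepG2 cells (2,000/well) rested 5 hrs at 37C/5% CO2, then exposed to compounds in DMSO for 16 hrs. Viability was read in the same wells as intracellular ATP by luminescence, 30 min at room temperature after reagent addition.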

[13] = qHTS assay for small molecule activators of the human pregnane X receptor (PXR) signaling pathway (AID 720659; call rule not given here; note: 0% is about no effect)
[14] = Cell Viability - NIH 3T3 (AID 541); settings: NIH 3T3 cell viability, qHTS; activity change, negative = cytotoxicity: at 92.2 µM (top of the series);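 note: cells exposed to compound for 40 hours; plate controls were DMSO alone for no effect and tamoxifen positive control for full effect; nearly all actives have a fitted effect of over 25% in size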
Outline: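 qHTS format; 40 hr compound exposure, 37 °C; CellTiter-Glo luminescence (cellular ATP) read-out after 20 min at RT. Decrease in ATP = cytotoxicity; AC50 from standard Hill fit.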

[15] = biological target: Cytochrome P450 3A4 (Homo sapiens) (UniProt P08684); test: qHTS Assay for Inhibitors and Substrates of Cytochrome P450 3A4 (AID 884); note: % is set by controls: 0 for no effect and ±100 for the full control effect; nearly all actives have a fitted effect of over 50% in size
Outline: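 Luminescent readout of luciferin produced by CYP3A4 (20 nM) dealkylation of Luciferin-PPXE, 25 uM (its KM). NADPH-driven reaction ran 60 min at RT after 10 min compound preincubation; data scaled to 57 uM ketoconazole as 100% inhibition.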

[16] = MultiTox-Fluor Cytotoxicity Assay - LYMP1-002 - Live Cells (AID 955); note: % is set by controls: 0 for no effect and ±100 for the full control effect
Outline: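 LYMP1-002 lymphoblastoid cells; 2500 cells/well; 16 hr compound exposure, 37 C; MultiTox-Fluor reagent 60 min RT; live-cell fluorescence Ex/Em=405/510; qHTS concentration-response, Hill-equation AC50; tetraoctylammonium bromide positive control.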

[17] = Cell Viability - LYMP1-002 - Assay at 24 hr (AID 993); note: % is set by controls: 0 for no effect and ±100 for the full control effect
Outline: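 CellTiter-Glo luminescence (intracellular ATP) after 24 h compound exposure, 37 C, in LYMP1-002 human lymphoblastoid cells; decreased ATP taken as cytotoxicity. AC50 from standard Hill fit of concentration-response curves.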

[18] = qHTS assay for small molecule disruptors of the mitochondrial membrane potential - 5 hr assay (AID 651755; calls by dose curve; note: nearly all actives have a fitted effect of over 40% in size; note: potency is the fitted concentration of half-maximal effect)
Outline: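 Seed HepG2 overnight, add compound, incubate 5 hr at 37C and 5% CO2, stain 30 min with Mito-MPS, then measure monomer (490/535 nm) and aggregate (540/590 nm) fluorescence.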

[19] = biological target: Nuclear receptor subfamily 1 group I member 2 (Rattus norvegicus) (UniProt Q9R1A7); test: qHTS assay for small molecule activators of the rat pregnane X receptor (rPXR) signaling pathway (AID 651751; call rule not given here; note: 0% is about no effect); settings: rPXR reporter cells, luciferase (One-Glo), 24 h
[20] = Cell Viability - LYMP2-003 (AID 965);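 note: cells exposed to compounds for 24 h before reading; 0% = DMSO only and full effect = 92 µM tetraoctylammonium bromide; nearly all actives have a fitted effect of over 50% in size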
Outline: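 Human lymphoblastoid LYMP2-003 cells, 2500/well, exposed to compounds for 24 h at 37 C in complete medium. Viability read as intracellular ATP by CellTiter-Glo luminescence; AC50 from Hill-equation fits of qHTS concentration-response data.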

Sequence of Nuclear receptor ROR-gamma (Homo sapiens) (P51449 whole entry, looked up): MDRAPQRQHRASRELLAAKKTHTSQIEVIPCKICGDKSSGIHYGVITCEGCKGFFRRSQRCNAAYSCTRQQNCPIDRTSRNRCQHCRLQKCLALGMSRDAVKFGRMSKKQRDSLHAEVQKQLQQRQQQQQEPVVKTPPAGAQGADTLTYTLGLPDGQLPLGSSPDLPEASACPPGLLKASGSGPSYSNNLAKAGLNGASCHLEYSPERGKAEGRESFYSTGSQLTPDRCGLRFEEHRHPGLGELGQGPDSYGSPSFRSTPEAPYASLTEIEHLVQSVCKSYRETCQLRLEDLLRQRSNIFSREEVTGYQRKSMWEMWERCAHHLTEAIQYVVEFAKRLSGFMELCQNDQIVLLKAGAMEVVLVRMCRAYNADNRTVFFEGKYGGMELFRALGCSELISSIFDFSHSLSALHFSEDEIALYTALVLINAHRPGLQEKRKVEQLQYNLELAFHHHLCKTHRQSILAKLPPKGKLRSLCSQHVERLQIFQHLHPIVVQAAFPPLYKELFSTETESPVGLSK
Sequence of Vitamin D3 receptor (Homo sapiens) (P11473 whole entry, looked up): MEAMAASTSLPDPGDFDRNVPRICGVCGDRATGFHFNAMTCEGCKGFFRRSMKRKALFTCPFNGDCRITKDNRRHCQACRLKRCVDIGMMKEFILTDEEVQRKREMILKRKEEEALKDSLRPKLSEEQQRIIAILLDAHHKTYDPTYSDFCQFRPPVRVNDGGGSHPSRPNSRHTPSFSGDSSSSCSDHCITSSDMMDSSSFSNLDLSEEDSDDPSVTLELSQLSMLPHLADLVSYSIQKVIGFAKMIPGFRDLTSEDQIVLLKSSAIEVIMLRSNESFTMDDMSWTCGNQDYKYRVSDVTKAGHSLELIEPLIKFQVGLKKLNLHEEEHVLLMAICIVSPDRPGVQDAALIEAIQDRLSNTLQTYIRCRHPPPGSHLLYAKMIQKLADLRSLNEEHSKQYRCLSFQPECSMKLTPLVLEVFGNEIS
Sequence of Nuclear receptor subfamily 1 group I member 2 (Rattus norvegicus) (Q9R1A7 whole entry, looked up): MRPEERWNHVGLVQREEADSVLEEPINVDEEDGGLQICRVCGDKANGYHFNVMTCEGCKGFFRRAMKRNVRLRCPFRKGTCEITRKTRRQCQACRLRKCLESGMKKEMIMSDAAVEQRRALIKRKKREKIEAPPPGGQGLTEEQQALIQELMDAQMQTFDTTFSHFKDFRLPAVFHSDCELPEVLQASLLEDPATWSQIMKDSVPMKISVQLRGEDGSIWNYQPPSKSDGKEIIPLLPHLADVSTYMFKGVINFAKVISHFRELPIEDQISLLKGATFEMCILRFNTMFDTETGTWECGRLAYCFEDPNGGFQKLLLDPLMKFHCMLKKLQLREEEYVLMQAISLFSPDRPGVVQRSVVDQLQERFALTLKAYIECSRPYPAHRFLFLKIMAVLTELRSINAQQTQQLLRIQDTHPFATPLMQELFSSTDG
Sequence of Tumor necrosis factor (Homo sapiens) (P01375 whole entry, looked up): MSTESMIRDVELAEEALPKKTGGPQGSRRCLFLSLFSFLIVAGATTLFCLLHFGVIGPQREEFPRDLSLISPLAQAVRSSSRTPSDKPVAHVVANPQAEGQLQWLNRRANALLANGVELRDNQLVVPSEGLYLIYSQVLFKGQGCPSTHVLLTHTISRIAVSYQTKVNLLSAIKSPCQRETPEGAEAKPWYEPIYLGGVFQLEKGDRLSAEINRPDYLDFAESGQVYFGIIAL
Sequence of Cytochrome P450 3A4 (Homo sapiens) (P08684 whole entry, looked up): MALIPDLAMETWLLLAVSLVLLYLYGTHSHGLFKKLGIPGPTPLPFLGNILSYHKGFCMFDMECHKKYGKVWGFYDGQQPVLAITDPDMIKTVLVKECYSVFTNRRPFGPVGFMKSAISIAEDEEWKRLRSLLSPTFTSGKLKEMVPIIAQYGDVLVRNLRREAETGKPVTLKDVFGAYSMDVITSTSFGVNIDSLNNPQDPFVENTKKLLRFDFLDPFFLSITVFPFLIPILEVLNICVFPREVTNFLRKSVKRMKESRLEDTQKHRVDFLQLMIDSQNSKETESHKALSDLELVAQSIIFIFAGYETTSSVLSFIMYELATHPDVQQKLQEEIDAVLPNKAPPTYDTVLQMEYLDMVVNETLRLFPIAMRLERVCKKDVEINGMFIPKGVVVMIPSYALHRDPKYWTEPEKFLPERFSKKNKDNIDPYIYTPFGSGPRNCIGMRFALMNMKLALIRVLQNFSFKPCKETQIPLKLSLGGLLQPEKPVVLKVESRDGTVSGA

O=[N+]([O-])c1ccc2c3c(cccc13)CC2
inactive: Potency [1] | Potency [2] | outcome [3] | caspase-3 activation [4] 1.65% | Potency [5] | Potency [6] | Potency [7] | Potency [8] | outcome [9] | outcome [10] | Potency [11] | max response [12] 3.04% and 5.87% | outcome [13]

ClCC(Cl)Cl
inactive: Potency [14] | Potency [2] | outcome [3] | caspase-3 activation [4] -0.541% | Potency [15] | outcome [16] | Potency [6] | Potency [7] | Potency [8] | Potency [17] | outcome [9] | Potency [18] | outcome [10] | Potency [11] | max response [12] -5.62% | max response [19] -0.324% | outcome [13]

CCCCOC(C)=O
inactive: Potency [1] | Potency [14] | Potency [2] | outcome [3] | caspase-3 activation [4] -0.0829% | Potency [15] | Potency [5] | Potency [20] | Potency [6] | Potency [17] | Potency [18] | outcome [10] | Potency [11] | max response [12] 10.3%

Nc1ncc([N+](=O)[O-])s1
inactive: Potency [14] | Potency [2] | outcome [3] | caspase-3 activation [4] -1.64% | Potency [15] | outcome [16] | Potency [5] | Potency [20] | Potency [7] | Potency [17] | outcome [9] | Potency [18] | outcome [10] | Potency [11] | max response [12] 0.285% | max response [19] -6.92% | outcome [13]

Oc1ccc(Cl)c(Cl)c1
inactive: Potency [1] | Potency [2] | outcome [3] | caspase-3 activation [4] 0.945% | Potency [15] | outcome [16] | Potency [5] | Potency [20] | Potency [6] | Potency [7] | Potency [8] | Potency [17] | outcome [9] | outcome [10] | max response [12] -2.38% | max response [19] -0.245% | outcome [13]
active: Potency [18] 42.2 µM

O=S(=O)(Cl)c1ccccc1
inactive: Potency [1] | Potency [2] | outcome [3] | caspase-3 activation [4] -0.803% | Potency [15] | outcome [16] | Potency [5] | Potency [20] | Potency [6] | Potency [7] | Potency [8] | Potency [17] | outcome [9] | Potency [18] | outcome [10] | max response [12] 9.62% and -3.03% | max response [19] -0.19% and -2.18% | outcome [13]
active: activity change, negative = cytotoxicity [14] -155%

C=CCBr
inactive: Potency [1] | Potency [14] | Potency [2] | outcome [3] | caspase-3 activation [4] 1.99% | Potency [15] | outcome [16] | Potency [20] | Potency [6] | Potency [7] | Potency [8] | Potency [17] | outcome [9] | Potency [18] | outcome [10] | Potency [11] | max response [12] -1.79% | max response [19] 1.14% | outcome [13]

Cc1cccc(N)c1C
inactive: Potency [1] | Potency [14] | Potency [2] | outcome [3] | caspase-3 activation [4] 1.27% | Potency [15] | outcome [16] | Potency [5] | Potency [20] | Potency [7] | Potency [8] | Potency [17] | outcome [9] | Potency [18] | outcome [10] | Potency [11] | max response [12] 1.88% | max response [19] -0.698% | outcome [13]

BrC(Br)Br
inactive: Potency [14] | Potency [2] | outcome [3] | caspase-3 activation [4] -0.311% | Potency [15] | outcome [16] | Potency [5] | Potency [20] | Potency [6] | Potency [7] | Potency [8] | Potency [17] | outcome [9] | Potency [18] | outcome [10] | Potency [11] | max response [12] -14.5% | max response [19] 0.0785% | outcome [13]

CCN(CC)N=O
inactive: Potency [1] | Potency [14] | Potency [2] | outcome [3] | caspase-3 activation [4] 1.39% | Potency [15] | outcome [16] | Potency [5] | Potency [20] | Potency [6] | Potency [7] | Potency [8] | Potency [17] | outcome [9] | Potency [18] | outcome [10] | Potency [11] | max response [12] 2.46% | max response [19] 3.34% | outcome [13]

CCCCOCC1CO1 (stereo unspecified)
inactive: Potency [14] | outcome [3] | caspase-3 activation [4] 3.87% | Potency [15] | outcome [16] | Potency [5] | Potency [20] | Potency [7] | Potency [8] | Potency [17] | outcome [9] | Potency [18] | outcome [10] | Potency [11] | max response [12] -2.9% | max response [19] 2.3% | outcome [13]

Nc1ccc(Cl)c(Cl)c1
inactive: Potency [14] | Potency [2] | outcome [3] | caspase-3 activation [4] 0.307% | outcome [16] | Potency [5] | Potency [20] | Potency [6] | Potency [7] | Potency [17] | outcome [9] | Potency [18] | outcome [10] | Potency [11] | max response [12] -17.9% | max response [19] 0.573% | outcome [13]

OCCCCO
inactive: Potency [1] | Potency [14] | Potency [2] | outcome [3] | Potency [15] | outcome [16] | Potency [5] | Potency [20] | Potency [7] | Potency [8] | Potency [17] | outcome [9] | Potency [18] | outcome [10] | Potency [11] | max response [12] -2.13%

c1ccc(Nc2ccc(Nc3ccccc3)cc2)cc1
inactive: Potency [2] | outcome [3] | caspase-3 activation [4] -2.23% | Potency [15] | outcome [16] | Potency [20] | Potency [6] | Potency [7] | Potency [8] | outcome [9] | Potency [11]
active: Potency [18] 59.6 µM

ClC(Cl)C(Cl)Cl
inactive: Potency [1] | Potency [14] | Potency [2] | outcome [3] | caspase-3 activation [4] -0.455% | Potency [15] | outcome [16] | Potency [5] | Potency [20] | Potency [6] | Potency [7] | Potency [8] | Potency [17] | outcome [9] | Potency [18] | outcome [10] | max response [12] -4.41% | max response [19] 3.27% | outcome [13]
